Results published in PubChem BioAssay (EPA / NIEHS).
Active and inactive are the calls of the source. Rule for the calls: active = hit-call score of the fitted dose curve at least 0.9, where 1 is the maximum; inactive = score below 0.9.

Key:
[1] = ATG_CRE_CIS: Attagene CIS-FACTORIAL HepG2 Assay for human cAMP Responsive Element (CRE) binding protein 3 (AID 2282926); details: HepG2 CRE cis-reporter, Attagene multiplexed mRNA; actives raise or lower the signal
Method in brief: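 Multiplexed transcription-unit reporters transfected into HepG2; 24 h dosing; RT-PCR/capillary electrophoresis fluorescence read-out; bidirectional fit vs DMSO.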

[2] = target: CCAAT/enhancer-binding protein beta (Homo sapiens) (UniProt P17676); assay: ATG_C_EBP_CIS: Attagene CIS-FACTORIAL HepG2 Assay for human CCAAT/Enhancer Binding Protein (C/EBP) beta (AID 2282927); details: HepG2 Attagene cis-factorial transcription factor reporter; actives raise or lower the signal
Sequence of CCAAT/enhancer-binding protein beta (Homo sapiens) (P17676 whole entry, looked up): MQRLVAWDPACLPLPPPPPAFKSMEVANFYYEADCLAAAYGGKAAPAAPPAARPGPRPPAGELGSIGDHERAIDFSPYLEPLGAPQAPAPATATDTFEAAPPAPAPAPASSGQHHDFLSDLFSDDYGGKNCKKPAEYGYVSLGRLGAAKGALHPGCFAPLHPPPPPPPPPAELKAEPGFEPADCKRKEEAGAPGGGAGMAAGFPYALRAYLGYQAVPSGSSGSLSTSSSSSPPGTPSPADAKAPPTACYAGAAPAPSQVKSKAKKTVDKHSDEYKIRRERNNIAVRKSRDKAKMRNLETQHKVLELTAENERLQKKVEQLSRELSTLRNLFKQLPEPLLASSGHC
Method in brief: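 HepG2 transiently transfected with multiplexed reporter units under cis-regulatory promoters reporting endogenous C/EBPb activity. After 24 h exposure, reporter mRNA assayed by RT-PCR, fluorescent labelling, HpaI digestion and capillary electrophoresis; bidirectional fitting versus DMSO.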

[3] = ATG_CMV_CIS: Attagene CIS-FACTORIAL HepG2 Assay for human CMV (Internal Marker) (AID 2282928); details: HepG2 CMV promoter reporter, transcription factor profiling; actives raise or lower the signal;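 note: endpoint acts as a background internal control marker rather than a target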
Method in brief: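 Cell system: HepG2, transiently transfected multiple reporter units under cis promoters. Exposure: 24 h. Detection: RT-PCR, FAM labeling, HpaI digestion, capillary electrophoresis. Analysis: bidirectional, DMSO baseline.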

[4] = ATG_DR4_LXR_CIS: Attagene CIS-FACTORIAL HepG2 Assay for human Liver X Receptor (LXR), DR4 submotif (AID 2282929); details: HepG2 Attagene DR4 cis-reporter, mRNA transcription; actives raise or lower the signal
Method in brief: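 Fluorescence intensity of labelled reporter cDNA fragments, separated by capillary electrophoresis, gives the signal. HepG2 cells bearing cis-regulated reporter constructs were treated 24 h; activity fitted bidirectionally relative to DMSO negative control.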

[5] = target: Aryl hydrocarbon receptor (Homo sapiens) (UniProt P35869); assay: ATG_Ahr_CIS: Attagene CIS-FACTORIAL HepG2 Assay for human Aryl Hydrocarbon Receptor (Ahr) (AID 2282930); details: HepG2 AhR cis-factorial reporter transcription; actives raise or lower the signal
Sequence of Aryl hydrocarbon receptor (Homo sapiens) (P35869 whole entry, looked up): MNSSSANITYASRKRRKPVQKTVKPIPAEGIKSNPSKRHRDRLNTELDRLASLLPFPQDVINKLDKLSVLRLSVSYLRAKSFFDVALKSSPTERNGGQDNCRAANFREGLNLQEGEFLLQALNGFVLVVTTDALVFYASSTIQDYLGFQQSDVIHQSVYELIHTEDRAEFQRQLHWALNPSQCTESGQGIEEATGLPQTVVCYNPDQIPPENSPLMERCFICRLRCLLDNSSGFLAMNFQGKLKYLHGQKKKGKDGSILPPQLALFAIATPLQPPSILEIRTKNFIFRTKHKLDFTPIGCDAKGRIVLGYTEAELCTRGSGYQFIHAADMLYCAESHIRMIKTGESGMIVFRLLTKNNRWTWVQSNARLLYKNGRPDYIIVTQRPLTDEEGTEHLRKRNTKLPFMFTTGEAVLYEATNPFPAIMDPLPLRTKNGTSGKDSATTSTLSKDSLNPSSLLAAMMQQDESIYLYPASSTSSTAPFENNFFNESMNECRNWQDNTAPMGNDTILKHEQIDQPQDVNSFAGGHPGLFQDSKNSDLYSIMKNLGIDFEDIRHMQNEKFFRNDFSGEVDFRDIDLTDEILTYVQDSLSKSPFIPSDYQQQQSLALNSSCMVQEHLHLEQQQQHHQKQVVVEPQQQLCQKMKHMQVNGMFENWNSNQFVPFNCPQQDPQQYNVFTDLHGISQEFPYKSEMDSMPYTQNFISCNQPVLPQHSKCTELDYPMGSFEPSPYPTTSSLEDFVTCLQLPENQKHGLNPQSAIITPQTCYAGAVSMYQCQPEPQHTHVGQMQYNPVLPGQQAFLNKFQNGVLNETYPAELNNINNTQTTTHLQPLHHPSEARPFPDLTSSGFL
Method in brief: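 HepG2 cells transiently transfected with cis-element-driven multiplexed reporter units; endogenous AhR activity read as reporter mRNA 24 h after dosing, via RT-PCR, 6-FAM labelling, HpaI digestion and capillary electrophoresis. Bidirectional fit relative to DMSO.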

[6] = ATG_AP_1_CIS: Attagene CIS-FACTORIAL HepG2 Assay for human Activator Protein 1 (AP-1) (AID 2282931); details: HepG2 Attagene cis-factorial AP-1 reporter mRNA; actives raise or lower the signal
Method in brief: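 Multiplexed HepG2 reporter assay, 24 h dosing. mRNA induction detected by RT-PCR plus capillary electrophoresis. Activity fitted in both directions against DMSO.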

[7] = ATG_AP_2_CIS: Attagene CIS-FACTORIAL HepG2 Assay for human Activator Protein 2 (AP-2) (AID 2282932); details: HepG2 AP-2 cis-reporter, Attagene transcription factor profiling; actives raise or lower the signal
Method in brief: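 Multiplexed mRNA reporter assay in HepG2: cis-regulated units report endogenous factor activity after 24 h treatment. Fluorescence from capillary electrophoresis of RT-PCR products gives the signal, with DMSO as baseline.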

[8] = ATG_BRE_CIS: Attagene CIS-FACTORIAL HepG2 Assay for human Bone Morphogenetic Protein (BMP) Response Element (BRE) (AID 2282933); details: HepG2 BMP response element reporter, Attagene transcription factor profiling; actives raise or lower the signal
Method in brief: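 Fluorescence-labelled reporter cDNA fragments, separated by capillary electrophoresis, gave the signal for this component of a 52-readout multiplex. HepG2 cells were transfected, exposed to chemicals for 24 h, and compared with DMSO using bidirectional fitting.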

[9] = target: Transcription factor E2F1 (Homo sapiens) (UniProt Q01094); assay: ATG_E2F_CIS: Attagene CIS-FACTORIAL HepG2 Assay for human E2F Transcription Factor 1 (AID 2282935); details: HepG2 Attagene cis-reporter, E2F reporter RNA transcripts; actives raise or lower the signal
Sequence of Transcription factor E2F1 (Homo sapiens) (Q01094 whole entry, looked up): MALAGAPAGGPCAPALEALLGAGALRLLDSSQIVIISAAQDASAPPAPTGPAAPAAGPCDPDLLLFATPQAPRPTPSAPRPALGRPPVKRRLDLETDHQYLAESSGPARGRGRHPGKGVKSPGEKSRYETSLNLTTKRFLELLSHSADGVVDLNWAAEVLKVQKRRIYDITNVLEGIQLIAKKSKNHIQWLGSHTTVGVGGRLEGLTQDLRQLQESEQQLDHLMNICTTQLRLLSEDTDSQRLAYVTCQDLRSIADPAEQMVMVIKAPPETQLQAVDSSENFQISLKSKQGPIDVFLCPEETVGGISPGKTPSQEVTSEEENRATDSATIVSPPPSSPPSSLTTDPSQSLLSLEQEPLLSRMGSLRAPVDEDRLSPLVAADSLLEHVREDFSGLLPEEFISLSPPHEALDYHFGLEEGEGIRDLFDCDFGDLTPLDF
Method in brief: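 Measures reporter transcript levels via RT-PCR with capillary electrophoresis detection in HepG2 cells harboring cis-regulated reporter units; 24 h post-dose; bidirectional curve fitting with DMSO as baseline.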

[10] = ATG_E_Box_CIS: Attagene CIS-FACTORIAL HepG2 Assay for human Enhancer Box (E-box) (AID 2282936); details: HepG2 E-box cis-reporter transcription, actives raise or lower the signal
Method in brief: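 First, HepG2 cells receive multiple cis-regulated reporter constructs by transient transfection. Next, chemicals are applied for 24 h. Finally, reporter mRNA is quantified via RT-PCR and capillary electrophoresis, with DMSO as baseline.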

[11] = ATG_M_61_CIS: Attagene CIS-FACTORIAL HepG2 Assay for M61 Transcription Factor (Internal Marker) (AID 2282937); details: HepG2 Attagene CIS-FACTORIAL M61 internal marker reporter; actives raise or lower the signal
Method in brief: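 Endogenous transcription factor activity in HepG2 is read through transiently transfected cis-element reporter units. After 24 h dosing, RNA undergoes reverse transcription, PCR and primer extension with 6-FAM before capillary electrophoresis; DMSO-referenced bidirectional fit.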

[12] = ATG_EGR_CIS: Attagene CIS-FACTORIAL HepG2 Assay for human Early Growth Response 1 (EGR1) (AID 2282938); details: HepG2 Attagene CIS-FACTORIAL EGR reporter mRNA; actives raise or lower the signal
Method in brief: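 Activity is taken as induction or loss of reporter mRNA versus DMSO, fitted bidirectionally. Transcripts from cis-regulated reporter units in transiently transfected HepG2 were measured after 24 h by RT-PCR with capillary electrophoresis.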

[13] = ATG_M_19_CIS: Attagene CIS-FACTORIAL HepG2 Assay for M19 Transcription Factor (Internal Marker) (AID 2282939); details: HepG2 Attagene CIS-FACTORIAL M19 internal marker reporter; actives raise or lower the signal
Method in brief: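 HepG2, MRTU transient transfection, 24 h dosing. Total RNA → RT-PCR → 6-FAM primer extension → HpaI digest → CE fluorescence. Bidirectional curve fit, DMSO negative control.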

[14] = ATG_ERE_CIS: Attagene CIS-FACTORIAL HepG2 Assay for Estrogen Response Element (ERE) (AID 2282940); details: HepG2 ERE cis-reporter, Attagene RNA transcript; actives raise or lower the signal
Method in brief: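 After a 24 h chemical treatment, RNA from reporter-transfected HepG2 cells is reverse-transcribed, PCR-amplified and fluorescently labelled. Fragments separated by capillary electrophoresis give reporter signal; DMSO serves as negative control.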

[15] = ATG_Ets_CIS: Attagene CIS-FACTORIAL HepG2 Assay for human Erythroblast Transformation Specific (ETS) (AID 2282941); details: HepG2 ETS cis-reporter transcription, actives raise or lower the signal
Method in brief: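 After transient cis-reporter transfection, HepG2 cells receive test chemical for 24 h. Reporter mRNA levels, measured by RT-PCR and capillary electrophoresis fluorescence, are analysed bidirectionally relative to the DMSO baseline.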

[16] = ATG_FoxO_CIS: Attagene CIS-FACTORIAL HepG2 Assay for human Forkhead box O (FoxO) (AID 2282943); details: HepG2 Attagene cis-reporter, FoxO element, mRNA; actives raise or lower the signal
Method in brief: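 HepG2 cells transiently transfected with cis-element-driven reporter units report endogenous FoxO activity. After 24 h chemical exposure, reporter mRNA quantified by RT-PCR, fluorescent labeling, HpaI digestion and capillary electrophoresis; bidirectional fit versus DMSO.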

[17] = ATG_GATA_CIS: Attagene CIS-FACTORIAL HepG2 Assay for human GATA Binding Protein (AID 2282944); details: HepG2 GATA cis-element reporter, Attagene multiplex mRNA; actives raise or lower the signal
Method in brief: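 Cells: HepG2, transiently transfected with cis-regulated reporter transcription units. Exposure: 24 h. Detection: RT-PCR plus capillary electrophoresis of FAM-labeled fragments. Analysis: bidirectional, DMSO as baseline.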

[18] = ATG_GLI_CIS: Attagene CIS-FACTORIAL HepG2 Assay for human Zinc Finger Protein GLI1 (AID 2282945); details: HepG2, Attagene cis-factorial reporter mRNA, GLI element; actives raise or lower the signal
Method in brief: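 Transiently transfected HepG2 cells report endogenous transcription factor activity via cis-element-driven reporter units. After 24 h compound exposure, reporter mRNA was measured by RT-PCR with capillary electrophoresis; bidirectional fitting against DMSO baseline.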

[19] = target: Hepatocyte nuclear factor 3-beta (Homo sapiens) (UniProt Q9Y261); assay: ATG_FoxA2_CIS: Attagene CIS-FACTORIAL HepG2 Assay for human Forkhead box A2 (FOXA2) (AID 2282942); details: HepG2 cis-reporter transcription factor activity, 24 h; actives raise or lower the signal
Sequence of Hepatocyte nuclear factor 3-beta (Homo sapiens) (Q9Y261 whole entry, looked up): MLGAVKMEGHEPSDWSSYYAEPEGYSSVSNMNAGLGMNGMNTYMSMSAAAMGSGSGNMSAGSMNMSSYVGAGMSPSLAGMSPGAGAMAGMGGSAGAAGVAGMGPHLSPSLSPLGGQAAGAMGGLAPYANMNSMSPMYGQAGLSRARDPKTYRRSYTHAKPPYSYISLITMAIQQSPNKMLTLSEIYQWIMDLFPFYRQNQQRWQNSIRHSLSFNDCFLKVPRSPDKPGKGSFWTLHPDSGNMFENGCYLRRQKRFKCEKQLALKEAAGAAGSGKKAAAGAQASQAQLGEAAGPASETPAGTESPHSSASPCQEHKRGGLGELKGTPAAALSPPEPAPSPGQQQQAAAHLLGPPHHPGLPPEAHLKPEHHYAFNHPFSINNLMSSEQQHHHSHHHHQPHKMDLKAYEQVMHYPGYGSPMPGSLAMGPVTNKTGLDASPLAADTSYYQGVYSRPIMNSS
Method in brief: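 Reporter transcript induction is measured by fluorescence after capillary electrophoresis of RT-PCR products from HepG2 cells exposed 24 h. Cis-regulated reporter units report endogenous factor activity; curves fitted both directions against DMSO.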

SMILES: CNCCCC12CCC(c3ccccc31)c1ccccc12
- outcome [1]: inactive
- outcome [2]: inactive
- AC50 [3]: 11.1 µM (active)
- AC50 [4]: 11.1 µM (active)
- outcome [5]: inactive
- outcome [6]: inactive
- outcome [7]: inactive
- outcome [8]: inactive
- outcome [9]: inactive
- outcome [10]: inactive
- outcome [11]: inactive
- AC50 [12]: 15.7 µM (active)
- outcome [13]: inactive
- outcome [14]: inactive
- AC50 [15]: 11.1 µM (active)
- outcome [16]: inactive
- outcome [17]: inactive
- AC50 [18]: 15.7 µM (active)

SMILES: CCOc1ccccc1OCC
- outcome [1]: inactive
- outcome [2]: inactive
- outcome [3]: inactive
- outcome [4]: inactive
- outcome [5]: inactive
- outcome [6]: inactive
- outcome [7]: inactive
- outcome [8]: inactive
- outcome [9]: inactive
- outcome [10]: inactive
- outcome [11]: inactive
- outcome [12]: inactive
- outcome [13]: inactive
- outcome [15]: inactive
- outcome [19]: inactive
- outcome [16]: inactive
- outcome [17]: inactive
- outcome [18]: inactive

SMILES: CC(=O)OCC=Cc1ccccc1
- outcome [1]: inactive
- outcome [2]: inactive
- outcome [3]: inactive
- outcome [4]: inactive
- outcome [5]: inactive
- outcome [6]: inactive
- outcome [7]: inactive
- outcome [8]: inactive
- outcome [9]: inactive
- outcome [10]: inactive
- outcome [11]: inactive
- outcome [12]: inactive
- outcome [13]: inactive
- outcome [15]: inactive
- outcome [19]: inactive
- outcome [16]: inactive
- outcome [17]: inactive
- outcome [18]: inactive

SMILES: O=C=NC1CCC(CC2CCC(N=C=O)CC2)CC1 (stereo not drawn)
- AC50 [1]: 28.4 µM (active)
- AC50 [2]: 65.1 µM (active)
- AC50 [3]: 64.8 µM (active)
- AC50 [4]: 179 µM (active)
- AC50 [5]: 83.7 µM (active)
- outcome [6]: inactive
- outcome [7]: inactive
- AC50 [8]: 41.7 µM (active)
- outcome [9]: inactive
- AC50 [10]: 76.9 µM (active)
- outcome [11]: inactive
- outcome [12]: inactive
- AC50 [13]: 100 µM (active)
- outcome [15]: inactive
- outcome [19]: inactive
- outcome [16]: inactive
- outcome [17]: inactive
- AC50 [18]: 174 µM (active)

SMILES: Cc1c(N(C)C)c(=O)n(-c2ccccc2)n1C
- outcome [1]: inactive
- outcome [2]: inactive
- outcome [3]: inactive
- outcome [4]: inactive
- AC50 [5]: 64.9 µM (active)
- outcome [6]: inactive
- outcome [7]: inactive
- outcome [8]: inactive
- outcome [9]: inactive
- outcome [10]: inactive
- outcome [11]: inactive
- outcome [12]: inactive
- outcome [13]: inactive
- outcome [14]: inactive
- outcome [15]: inactive
- outcome [16]: inactive
- outcome [17]: inactive
- outcome [18]: inactive

SMILES: CC(C)(C#N)c1cc(Cn2cncn2)cc(C(C)(C)C#N)c1
- outcome [1]: inactive
- outcome [2]: inactive
- outcome [3]: inactive
- outcome [4]: inactive
- outcome [5]: inactive
- outcome [6]: inactive
- outcome [7]: inactive
- outcome [8]: inactive
- outcome [9]: inactive
- outcome [10]: inactive
- outcome [11]: inactive
- outcome [12]: inactive
- outcome [13]: inactive
- outcome [15]: inactive
- outcome [19]: inactive
- outcome [16]: inactive
- outcome [17]: inactive
- outcome [18]: inactive

SMILES: C=C(C)C(=O)O
- outcome [1]: inactive
- outcome [2]: inactive
- outcome [3]: inactive
- outcome [4]: inactive
- outcome [5]: inactive
- outcome [6]: inactive
- outcome [7]: inactive
- outcome [8]: inactive
- outcome [9]: inactive
- outcome [10]: inactive
- outcome [11]: inactive
- outcome [12]: inactive
- outcome [13]: inactive
- outcome [14]: inactive
- outcome [16]: inactive
- outcome [17]: inactive
- outcome [18]: inactive

SMILES: CC(=O)[O][Al][O]C(C)=O
- outcome [1]: inactive
- outcome [2]: inactive
- outcome [3]: inactive
- outcome [4]: inactive
- outcome [5]: inactive
- outcome [6]: inactive
- outcome [7]: inactive
- outcome [8]: inactive
- outcome [9]: inactive
- outcome [10]: inactive
- outcome [11]: inactive
- outcome [12]: inactive
- outcome [13]: inactive
- outcome [14]: inactive
- outcome [15]: inactive
- outcome [16]: inactive
- outcome [17]: inactive
- outcome [18]: inactive
